Screening data deposited in PubChem BioAssay by Broad Institute.
The entries come from a sample that favours hits as a whole.
Shh pathway inh = Hedgehog pathway signaling inhibitors, primary screen, luminescence, Shh-LIGHT2 cells, Gli-luciferase; actives 2.1% (n = 22,000); AID 2313, 2010; Shh-LIGHT2 Gli-luciferase reporter, 30 h; inhibition, % (concentration not given with the values);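 active means mean inhibition across valid replicates above about 65%, limit read from the data; inconclusive means mean under the limit, yet half or more replicates past it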;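 further: pathway switched on by Shh-conditioned medium diluted 1 in 25 in low serum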
MITF inh = inhibitors of MITF, primary screen, MITF inhibitor project, cell-based, luminescence; TRPM1 promoter luciferase, 24 h; inhibition, % (test concentration not listed); actives 0.28% (n = 37,000); AID 2240, 2010; in the data active means inhibition above about 85%; inconclusive means no clear call, values can overlap the other calls; inactive means below about 68%;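 further: human melanocyte line stably carrying TRPM1 promoter luciferase reporter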
Starred values were filed as active, the others as inactive; ? = inconclusive; nt = no result shown; ! = not active in a repeat.

SMILES	Shh pathway inh	MITF inh
Cc1c2ccncc2c(C)c2c1[nH]c1ccccc12	71.4*	28.1
CC(C)(C)c1cc(C=C(C#N)C#N)cc(C(C)(C)C)c1O	104.3*	87.8*
CCOCN(C(=O)CCl)c1c(C)cccc1CC	79.9*	99.1*
c1ccc(CCCN2CCN(CCOC(c3ccccc3)c3ccccc3)CC2)cc1	86.4*	20.5
CO[C@@H]1[C@H](O)[C@@H](O[C@@H]2C[C@H]3CC[C@@H]4C(CC[C@]5(C)[C@@H](C6=CC(=O)OC6)CC[C@]45O)[C@@]3(C)[C@H](O)C2)O[C@H](C)[C@@H]1O[C@@H]1O[C@H](CO)[C@@H](O)[C@H](O)[C@H]1O (stereo partly specified)	-11.4	29.9
C/C1=C/C(=O)O[C@@H]2C[C@@H](CC[C@H](C)/C=C\CC1)O[C@@](O)([C@@H]1CSC(=O)N1)C2	101.9*	47.8
C/C=C/[C@@H]1[C@H]2C[C@@H](C)CC[C@@H]2C(C)=C[C@H]1C(=O)c1c(O)c(-c2ccc(O)cc2)c[nH]c1=O	-9.1	20.0
C=C1C(=O)O[C@@H]2/C=C(/C)CC/C=C(/C)C[C@@H](OC(=O)/C(=C/CO)CO)C12 (stereo partly specified)	32.2	39.1
Nc1ccc(CCN2CCN(c3cccc(C(F)(F)F)c3)CC2)cc1	42.4	7.2
O=C1NC(=O)C(=C/C=C/c2ccccc2)C(=O)N1	?	87.2*
CC(C)c1cc2c(cc1O)[C@@]1(C)C[C@@H](O)CC(C)(C)C1CC2 (stereo partly specified)	-21.5	-3.9
CO[C@H]1C[C@H](OC2CCC3(C)C4CCC5(C)C(C6=CC(=O)OC6)CC(OC(C)=O)C5(O)C4CC[C@H]3C2)O[C@@H](C)[C@@H]1O (stereo partly specified)	-2.6	10.2
CCc1cccc(CC)c1N(COC)C(=O)CCl	10.8	26.2
O=C1CCCC2C3CC(CN12)[C@@H]1CCCCN1C3 (stereo partly specified)	3.4	-2.0
COc1ccc2c3c1O[C@H]1[C@@H](O)CC=C4[C@@H](C2)N(C)CC[C@]431	-36.7	-7.6
COc1cccc(CNCCc2c[nH]c3ccccc23)c1O	nt	-6.0
COc1cc2c(cc1O)C1Cc3ccc(OC)c(O)c3CN1CC2 (stereo unspecified)	-6.8	4.2
C[C@@H]1O[C@@H](OC2CCC3(C)C4CCC5(C)C(C6=CC(=O)OC6)CCC5(O)C4CC[C@H]3C2)[C@H](O)[C@H](O)[C@H]1O (stereo partly specified)	17.6	2.0
CCOC(=O)C1=NN(c2ccc(C)cc2)C2c3cccc4cccc(c34)C12 (stereo unspecified)	nt	-62.4
N#CC(C#N)=Cc1ccc(O)c(O)c1	?	1.3
N#CC(C#N)=NNc1ccc(OC(F)(F)F)cc1	82.3*	66.8
OC[C@H]1O[C@@H](Oc2c[nH]c3ccc(Br)c(Cl)c23)[C@H](O)[C@@H](O)[C@H]1O	2.6	24.9
CC[C@@H]1/C=C\C=C\C[C@H](C)C(O)[C@](C)(O)C(=O)[C@H](C)C(O)[C@H](C)C(=O)[C@H](C)[C@@H](O)[C@H](C)/C=C/C(=O)O[C@H]2[C@@H](C)[C@@H](CC1)O[C@@]1(CC[C@@H](C)[C@@H](C[C@H](C)O)O1)[C@@H]2C (stereo partly specified)	107.5*	75.5
CO[C@H](C)C(O)(C(=O)OCC1=CCN2CC[C@H](O)[C@@H]12)C(C)C (stereo partly specified)	-67.9	-9.7
CO[C@H]1[C@H](O)[C@H](O[C@H]2CC[C@]3(C)C4CC[C@]5(C)[C@H](C6=CC(=O)OC6)CC[C@]5(O)C4CC[C@@H]3C2)O[C@@H](C)[C@@H]1O[C@@H]1O[C@H](CO[C@@H]2O[C@H](CO)[C@@H](O)[C@H](O)[C@H]2O)[C@@H](O)[C@H](O)[C@H]1O (stereo partly specified)	-4.6	30.5
SMILES	Shh pathway inh	MITF inh
COC[C@H]([C@@H](O)[C@@H](O)C(=O)NCC[C@@H](C)c1nc(/C=C/C[C@H]2OC3(C[C@H](O)[C@H]2C)OC([C@@H](C[C@@H](O)[C@@H](C)[C@@H](O)[C@@H](C)/C=C(C)/C(C)=C/C=C/C(C)=C\C#N)OC)[C@@H](OP(=O)(O)O)C3(C)C)co1)N(C)C (stereo partly specified)	105.3*	65.1
CCc1nc2ccccc2c(=O)n1-c1ccccc1Cl	-32.3	24.7
O=C1NC(=O)C(CCc2ccncc2)(CCc2ccncc2)C(=O)N1c1ccccc1F	nt	3.7
COc1ccc(C[C@H]2NC[C@H](O)[C@H]2OC(C)=O)cc1	106.5*	104.1*
C=C1[C@@H](C)[C@H]2[C@H](Cc3ccccc3)NC(=O)[C@]23[C@H](OC(C)=O)C=C[C@](C)(O)C(=O)[C@@H](C)C/C=C/[C@H]3[C@@H]1O	72.9*	57.1
Fc1ccc(C(OCCN2CCN(C/C=C/c3ccccc3)CC2)c2ccc(F)cc2)cc1	83.9*	99.6*
c1ccc2c(c1)[nH]c1cnccc12	21.3	2.1
O=C(Nc1ccc2c(C(F)(F)F)cc(=O)oc2c1)c1cc(Cl)cc(Cl)c1	-22.8	7.7
CC(=O)O[C@@H](c1nc2ccccc2c(=O)n1[C@@H]1C[C@@]2(OC1=O)c1ccccc1N1C(=O)[C@H](C)N(O)[C@@H]12)C(C)C	14.5	14.9
CCC(C)[C@H]1O[C@]2(C=C[C@@H]1C)C[C@@H]1C[C@@H](C/C=C(\C)[C@@H](OC3C[C@H](OC)C(O[C@H]4C[C@H](OC)[C@@H](O)[C@H](C)O4)[C@H](C)O3)[C@@H](C)/C=C/C=C3\CO[C@@H]4[C@H](O)C(C)=C[C@@H](C(=O)O1)[C@]34O)O2 (stereo partly specified)	4.6	100.0*
CC(C)c1cc2c(cc1O)[C@@]1(C)CCCC(C)(C)[C@@H]1CC2O (stereo partly specified)	-35.6	37.7
Fc1ccc(C(OCCN2CCN(CCCc3ccccc3)CC2)c2ccc(F)cc2)cc1	67.0*!	6.8
FC(F)(F)c1ccc2c(c1)N(CCCN1CCN(CCCl)CC1)c1ccccc1S2	66.4*	18.0
COc1ccc([C@H]2Oc3c(I)c(OC)cc(OC)c3C[C@@H]2O)cc1OC	28.5	7.2
O=c1c2ccccc2[nH]c(=S)n1-c1cc(C(F)(F)F)cc(C(F)(F)F)c1	18.4	9.3
CO[C@H]1[C@H](O)[C@H](O[C@H]2CC[C@]3(C)C4CC[C@]5(C)[C@H](C6=CC(=O)OC6)CC[C@]5(O)C4CC[C@@H]3C2)O[C@@H](C)[C@@H]1O (stereo partly specified)	-5.3	31.3
CC1=CC(=O)c2c(O)cccc2C1=O	97.4*	97.3*
O=c1c2ccccc2nc(CSc2ccccn2)n1-c1ccccc1Cl	nt	-4.2
COC(=O)c1ccc(OP2(=O)COc3ccccc3OC2)cc1	-12.4	-2.8
COC1CC(OC2C(C)OC(OC3C(C)OC(OC4C(C)OC(O[C@H]5CC[C@@]6(C)C(=CC[C@]7(O)C6CC(OC(=O)c6ccccc6)[C@@]6(C)[C@]7(O)CC[C@@]6(O)C(C)=O)C5)CC4OC)CC3OC)CC2OC)OC(C)C1O (stereo partly specified)	-48.2	35.4
C[C@@H]1O[C@@H](O[C@H]2[C@H](O)[C@@H](O)[C@H](O[C@@H]3C=C4CC[C@@H]5C(CC[C@]6(C)[C@@H](c7ccc(=O)oc7)CC[C@]56O)[C@@]4(C)CC3)O[C@@H]2CO)[C@H](O)[C@H](O)[C@H]1O (stereo partly specified)	-7.4	51.5
C=CC(C)(C)[C@]12C=C(OC)C(=O)N3/C(=C/c4cnc[nH]4)C(=O)N[C@@]31N(OC)c1ccccc12	-4.3	11.5
Cc1cc(OCC(=O)N(C)C)c2c3c(c(=O)oc2c1)CCCC3	nt	-3.7
